“And” between values parts separate entries of the source, which are not always exact repeats. Identical values can stand only once. About 2,000 (36%) of roughly 5,500 compounds were called active. Roughly 18% stayed inconclusive and do not appear here. Rule as the data show it: active = normalized growth mostly below about 0.91 (no sharp cut-off); inconclusive = no clear call, values can overlap the other calls; inactive = mostly above about 0.92. This is one part of the list.
Assay: chemical genetic growth profiling, strain panel (AID 1159580);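 also: tested at 20 µM; growth read once vehicle control cultures reached saturation at 30 °C; 1 = growth at the plate median or of vehicle wells; lower values mean less growth of the strain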
Settings: S. cerevisiae deletion strains, growth OD

Measured: normalized growth

CC1(C)C(=O)C=C[C@@]2(C)C1CC(=O)[C@]1(C)C2CC[C@@]2(C)[C@H](c3ccoc3)OC(=O)[C@H]3O[C@]321 (some centres undefined)
inactive: locus YAL021C, strain ccr4, active compounds read low 1.02 | locus YAL026C, strain drs2, active compounds read low 0.99 | locus YAL030W, strain snc1, active compounds read low 0.981 | locus YBL061C, strain skt5, active compounds read low 0.975 | locus YBR009C, strain hhf1, active compounds read low 1.04 | locus YBR021W, strain FUR4, active compounds read low 0.992 | locus YBR023C, strain chs3, active compounds read low 0.991 | locus YBR171W, strain sec66, active compounds read low 0.98 | locus YBR229C, strain ROT2, active compounds read low 0.999 | locus YBR231C, strain swc5, active compounds read low 1.03 | locus YBR279W, strain paf1, active compounds read low 1.01 | locus YCL016C, strain dcc1, active compounds read low 0.988 | locus YCL029C, strain bik1, active compounds read low 1.02 | locus YCL061C, strain MRC1, active compounds read low 0.988 | locus YCL069W, strain vba3, active compounds read low 0.977 | locus YCR088W, strain abp1, active compounds read low 0.998 | locus YDL005C, strain med2, active compounds read low 0.977 | locus YDL035C, strain GPR1, active compounds read low 0.99 | locus YDL040C, strain nat1, active compounds read low 0.977 | locus YDL074C, strain BRE1, active compounds read low 0.991 | locus YDL101C, strain DUN1, active compounds read low 1.01 | locus YDL134C, strain PPH21, active compounds read low 1.01 | locus YDL185W, strain tfp1, active compounds read low 1.01 | locus YDL192W, strain arf1, active compounds read low 1.01 | locus YDR001C, strain nth1, active compounds read low 0.992 | locus YDR069C, strain doa4, active compounds read low 0.949 | locus YDR101C, strain arx1, active compounds read low 0.991 | locus YDR137W, strain rgp1, active compounds read low 0.989 | locus YDR150W, strain NUM1, active compounds read low 0.995 | locus YDR159W, strain sac3, active compounds read low 1 | locus YDR162C, strain NBP2, active compounds read low 0.962 | locus YDR195W, strain ref2 1.02 | locus YDR297W, strain sur2, active compounds read low 0.994 | locus YDR318W, strain mcm21, active compounds read low 1.01 | locus YDR334W, strain swr1, active compounds read low 0.988 | locus YDR335W, strain msn5, active compounds read low 0.994 | locus YDR388W, active compounds read low 1.02 | locus YDR392W, strain spt3, active compounds read low 0.925 | locus YDR502C, strain sam2, active compounds read low 1.04 | locus YEL003W, strain gim4, active compounds read low 0.975 | locus YEL037C, strain rad23, active compounds read low 0.989 | locus YEL061C, strain CIN8 (second series), active compounds read low 0.996 | locus YEL061C, strain CIN8, active compounds read low 0.986 | locus YER015W, strain faa2, active compounds read low 0.975 | locus YER016W, strain bim1, active compounds read low 0.966 | locus YER110C, active compounds read low 1.02 | locus YER111C, strain swi4, active compounds read low 0.968 | locus YER155C, strain BEM2 (second series), active compounds read low 1.04 | locus YER155C, strain BEM2, active compounds read low 1 | locus YER167W, strain BCK2, active compounds read low 0.986 | locus YFR010W, strain ubp6, active compounds read low 1.02 | locus YGL078C, strain dbp3, active compounds read low 1.02 | locus YGL086W, strain mad1, active compounds read low 1.01 | locus YGL167C, strain pmr1, active compounds read low 0.992 | locus YGL173C, strain kem1, active compounds read low 1.01 | locus YGL227W, strain vid30, active compounds read low 0.994 | locus YGL240W, strain doc1, active compounds read low 1.06 | locus YGL248W, strain PDE1, active compounds read low 1 | locus YGL253W, strain hxk2, active compounds read low 0.981 | locus YGR135W, strain pre9, active compounds read low 1.05 | locus YGR252W, strain gcn5, active compounds read low 1.09 | locus YHR013C, strain ard1, active compounds read low 0.964 | locus YHR027C, strain rpn1, active compounds read low 0.995 | locus YHR030C, strain SLT2, active compounds read low 0.988 and 0.992 | locus YHR079C, strain IRE1 (second series), active compounds read low 1.01 | locus YHR079C, strain IRE1, active compounds read low 0.987 | locus YHR094C, strain hxt1, active compounds read low 1.02 | locus YHR129C, strain ARP1, active compounds read low 0.988 | locus YHR142W, strain chs7, active compounds read low 0.968 | locus YHR200W, strain rpn10, active compounds read low 1.01 | locus YIL066C, strain RNR3, active compounds read low 0.978 | locus YIL073C, strain SPO22, active compounds read low 1.04 | locus YIL125W, strain kgd1, active compounds read low 0.998 | locus YIR030C, strain dcg1, active compounds read low 1.01 | locus YJL092W, strain hpr5, active compounds read low 0.971 | locus YJL095W, strain BCK1 (second series), active compounds read low 0.976 | locus YJL095W, strain BCK1, active compounds read low 1 and 0.983 | locus YJL115W, strain asf1, active compounds read low 0.983 | locus YJL129C, strain trk1, active compounds read low 0.952 | locus YJL134W, strain LCB3, active compounds read low 0.986 | locus YJL154C, strain vps35, active compounds read low 0.978 | locus YJL164C, strain tpk1, active compounds read low 0.985 | locus YJL166W, strain qcr8, active compounds read low 1 | locus YJL168C, strain set2, active compounds read low 1 | locus YJL187C, strain SWE1 (second series), active compounds read low 1.02 | locus YJR066W, strain TOR1, active compounds read low 0.927 | locus YJR075W, strain HOC1, active compounds read low 0.995 | locus YKL009W, strain mrt4, active compounds read low 1 | locus YKL068W, active compounds read low 1 | locus YKL085W, strain MDH1 (second series), active compounds read low 0.992 | locus YKL085W, strain MDH1, active compounds read low 0.992 | locus YKL160W, strain elf1, active compounds read low 0.976 | locus YKL190W, strain CNB1, active compounds read low 0.997 | locus YKR001C, strain vps1, active compounds read low 1.03 | locus YKR026C, strain gcn3, active compounds read low 0.998 | locus YKR091W, strain srl3, active compounds read low 0.974 | locus YLL001W, strain dnm1, active compounds read low 1 | locus YLL026W, active compounds read low 0.997 | locus YLL041C, strain sdh2, active compounds read low 0.982 | locus YLR027C, strain aat2, active compounds read low 1 | locus YLR039C, strain RIC1, active compounds read low 0.886 | locus YLR058C, strain SHM2, active compounds read low 0.996 | locus YLR102C, strain apc9, active compounds read low 1.01 | locus YLR113W, strain HOG1, active compounds read low 1.01 | locus YLR221C, strain rsa3, active compounds read low 1.04 | locus YLR258W, strain gsy2, active compounds read low 0.976 | locus YLR262C, strain YPT6 (second series), active compounds read low 0.972 | locus YLR262C, strain YPT6, active compounds read low 0.897 | locus YLR268W, strain sec22, active compounds read low 0.982 | locus YLR320W, strain mms22, active compounds read low 1.02 | locus YLR330W, strain CHS5, active compounds read low 0.994 | locus YLR342W, strain FKS1 (second series), active compounds read low 0.982 | locus YLR342W, strain FKS1, active compounds read low 0.98 | locus YLR357W, strain rsc2, active compounds read low 0.941 | locus YLR370C, strain arc18, active compounds read low 0.99 | locus YLR371W, strain rom2, active compounds read low 0.998 | locus YLR384C, strain iki3, active compounds read low 0.987 | locus YLR418C, strain cdc73, active compounds read low 1.04 | locus YML016C, strain PPZ1, active compounds read low 0.984 | locus YML032C, strain rad52, active compounds read low 1.02 | locus YML120C, strain ndi1, active compounds read low 0.988 | locus YML124C, strain tub3, active compounds read low 1.01 | locus YMR058W, strain fet3, active compounds read low 1 | locus YMR078C, strain ctf18, active compounds read low 1.01 | locus YMR125W, strain sto1, active compounds read low 0.973 | locus YMR129W, active compounds read low 0.971 | locus YMR205C, strain PFK2, active compounds read low 1.04 | locus YMR223W, strain ubp8, active compounds read low 1.01 | locus YMR231W, strain pep5, active compounds read low 0.982 | locus YMR307W, strain GAS1, active compounds read low 0.868 | locus YNL067W, strain RPL9B, active compounds read low 1.01 | locus YNL071W, strain lat1, active compounds read low 1 | locus YNL128W, strain TEP1, active compounds read low 0.978 | locus YNL183C, strain NPR1, active compounds read low 0.931 | locus YNL209W, strain ssb2, active compounds read low 0.989 | locus YNL233W, strain BNI4, active compounds read low 0.987 | locus YNL248C, strain rpa49, active compounds read low 0.93 | locus YNL250W, strain rad50, active compounds read low 1.03 | locus YNL271C, strain bni1, active compounds read low 1 | locus YNL298W, strain CLA4, active compounds read low 1.03 | locus YNL307C, strain MCK1, active compounds read low 1 | locus YNL322C, strain KRE1 (second series), active compounds read low 0.958 | locus YNR049C, strain mso1, active compounds read low 0.952 | locus YNR052C, strain pop2, active compounds read low 1.03 | locus YOL006C, strain TOP1, active compounds read low 0.987 | locus YOL012C, strain htz1 1.38 | locus YOL147C, strain pex11, active compounds read low 1.01 | locus YOR001W, strain rrp6, active compounds read low 1 | locus YOR061W, strain CKA2, active compounds read low 0.991 | locus YOR069W, strain VPS5, active compounds read low 0.995 | locus YOR070C, strain gyp1, active compounds read low 0.995 | locus YOR080W, strain dia2, active compounds read low 0.986 | locus YOR083W, strain WHI5, active compounds read low 0.907 | locus YOR106W, strain vam3, active compounds read low 0.955 | locus YOR136W, strain idh2, active compounds read low 1.01 | locus YOR144C, strain elg1, active compounds read low 1.01 | locus YOR184W, strain ser1, active compounds read low 0.974 | locus YOR231W, strain MKK1, active compounds read low 0.983 | locus YOR265W, strain rbl2, active compounds read low 0.984 | locus YOR270C, strain vph1, active compounds read low 0.993 | locus YOR290C, strain snf2, active compounds read low 0.976 | locus YOR316C, strain cot1, active compounds read low 1.01 | locus YPL051W, strain arl3, active compounds read low 1 | locus YPL055C, strain LGE1, active compounds read low 1 | locus YPL078C, strain atp4, active compounds read low 0.976 | locus YPL106C, strain sse1, active compounds read low 0.986 | locus YPL240C, strain hsp82, active compounds read low 0.996 | locus YPL241C, strain CIN2, active compounds read low 0.987 | locus YPL256C, strain CLN2, active compounds read low 0.987 | locus YPR119W, strain clb2, active compounds read low 1.01 | locus YPR141C, strain kar3, active compounds read low 1 | locus YPR163C, strain tif3, active compounds read low 1.01 | locus YPR167C, strain met16, active compounds read low 1.01 | strain wtn01, active compounds read low 1
